# According to PubChem BioAssay AID1159580 (chemical genetic matrix, 2015):
# Where “and” joins values, the source holds several entries; their conditions need not be identical. Equal entries are not always repeated. The whole screen tested about 5,500 compounds, of which about 2,000 (36%) were called active. Not shown: some 18% with an inconclusive outcome. No stated cut-off is given here; in the data, active means normalized growth mostly below about 0.91 (no sharp cut-off); inconclusive means no clear call, values can overlap the other calls; inactive means mostly above about 0.92. The list shows a part of the results.
# Experiment: chemical genetic growth profiling, strain panel (AID 1159580);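 further: tested at 20 µM; growth read once vehicle control cultures reached saturation at 30 °C; 1 = growth at the plate median or of vehicle wells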
# Settings: S. cerevisiae deletion strains, growth OD
smiles,measurement,setting,value
COc1ccc2c(c1)O[C@@H]1COc3cc(OC)c(OC)cc3[C@@H]1C2=O,normalized growth,"locus YAL021C, strain ccr4, stronger effect = lower value",0.977 (inactive)
same,normalized growth,"locus YAL026C, strain drs2, stronger effect = lower value",0.694 (active)
same,normalized growth,"locus YAL030W, strain snc1, stronger effect = lower value",0.663 (active)
same,normalized growth,"locus YBL061C, strain skt5, stronger effect = lower value",0.707 (active)
same,normalized growth,"locus YBR009C, strain hhf1, stronger effect = lower value",0.34 (active)
same,normalized growth,"locus YBR021W, strain FUR4, stronger effect = lower value",0.897 (inactive)
same,normalized growth,"locus YBR023C, strain chs3, stronger effect = lower value",0.819 (active)
same,normalized growth,"locus YBR171W, strain sec66, stronger effect = lower value",0.965 (inactive)
same,normalized growth,"locus YBR229C, strain ROT2, stronger effect = lower value",0.997 (inactive)
same,normalized growth,"locus YBR231C, strain swc5, stronger effect = lower value",0.554 (active)
same,normalized growth,"locus YBR279W, strain paf1, stronger effect = lower value",0.527 (active)
same,normalized growth,"locus YCL011C, strain gbp2, stronger effect = lower value",0.674 (active)
same,normalized growth,"locus YCL016C, strain dcc1, stronger effect = lower value",0.614 (active)
same,normalized growth,"locus YCL029C, strain bik1, stronger effect = lower value",0.68 (active)
same,normalized growth,"locus YCL061C, strain MRC1, stronger effect = lower value",0.354 (active)
same,normalized growth,"locus YCL069W, strain vba3, stronger effect = lower value",0.384 (active)
same,normalized growth,"locus YCR088W, strain abp1, stronger effect = lower value",0.823 (active)
same,normalized growth,"locus YDL005C, strain med2, stronger effect = lower value",0.979 (inactive)
same,normalized growth,"locus YDL035C, strain GPR1, stronger effect = lower value",0.906 (inactive)
same,normalized growth,"locus YDL040C, strain nat1, stronger effect = lower value",0.967 (inactive)
same,normalized growth,"locus YDL074C, strain BRE1, stronger effect = lower value",0.676 (active)
same,normalized growth,"locus YDL101C, strain DUN1, stronger effect = lower value",0.669 (active)
same,normalized growth,"locus YDL134C, strain PPH21, stronger effect = lower value",0.68 (active)
same,normalized growth,"locus YDL185W, strain tfp1, stronger effect = lower value",0.935 (inactive)
same,normalized growth,"locus YDL192W, strain arf1, stronger effect = lower value",0.893 (active)
same,normalized growth,"locus YDR001C, strain nth1, stronger effect = lower value",0.97 (inactive)
same,normalized growth,"locus YDR069C, strain doa4, stronger effect = lower value",1.02 (inactive)
same,normalized growth,"locus YDR101C, strain arx1, stronger effect = lower value",0.913 (active)
same,normalized growth,"locus YDR137W, strain rgp1, stronger effect = lower value",0.995 (inactive)
same,normalized growth,"locus YDR150W, strain NUM1, stronger effect = lower value",0.977 (inactive)
same,normalized growth,"locus YDR159W, strain sac3, stronger effect = lower value",0.864 (inactive)
same,normalized growth,"locus YDR162C, strain NBP2, stronger effect = lower value",0.752 (active)
same,normalized growth,"locus YDR195W, strain ref2",0.842 (active)
same,normalized growth,"locus YDR297W, strain sur2, stronger effect = lower value",0.652 (active)
same,normalized growth,"locus YDR318W, strain mcm21, stronger effect = lower value",0.516 (active)
same,normalized growth,"locus YDR334W, strain swr1, stronger effect = lower value",0.427 (active)
same,normalized growth,"locus YDR335W, strain msn5, stronger effect = lower value",0.867 (active)
same,normalized growth,"locus YDR388W, stronger effect = lower value",0.975 (inactive)
same,normalized growth,"locus YDR392W, strain spt3, stronger effect = lower value",0.131 (active)
same,normalized growth,"locus YDR502C, strain sam2, stronger effect = lower value",0.831 (active)
same,normalized growth,"locus YEL003W, strain gim4, stronger effect = lower value",0.531 (active)
same,normalized growth,"locus YEL037C, strain rad23, stronger effect = lower value",0.981 (inactive)
same,normalized growth,"locus YEL061C, strain CIN8 (second series), stronger effect = lower value",0.257 (active)
same,normalized growth,"locus YEL061C, strain CIN8, stronger effect = lower value",0.315 (active)
same,normalized growth,"locus YER015W, strain faa2, stronger effect = lower value",0.693 (active)
same,normalized growth,"locus YER016W, strain bim1, stronger effect = lower value",0.818 (active)
same,normalized growth,"locus YER110C, stronger effect = lower value",0.799 (active)
same,normalized growth,"locus YER111C, strain swi4, stronger effect = lower value",0.423 (active)
same,normalized growth,"locus YER155C, strain BEM2 (second series), stronger effect = lower value",0.163 (active)
same,normalized growth,"locus YER155C, strain BEM2, stronger effect = lower value",0.426 (active)
same,normalized growth,"locus YER167W, strain BCK2, stronger effect = lower value",0.684 (active)
same,normalized growth,"locus YFR010W, strain ubp6, stronger effect = lower value",1.02 (inactive)
same,normalized growth,"locus YGL078C, strain dbp3, stronger effect = lower value",0.933 (inactive)
same,normalized growth,"locus YGL086W, strain mad1, stronger effect = lower value",0.458 (active)
same,normalized growth,"locus YGL167C, strain pmr1, stronger effect = lower value",0.974 (inactive)
same,normalized growth,"locus YGL173C, strain kem1, stronger effect = lower value",0.954 (inactive)
same,normalized growth,"locus YGL227W, strain vid30, stronger effect = lower value",0.28 (active)
same,normalized growth,"locus YGL240W, strain doc1, stronger effect = lower value",0.916 (inactive)
same,normalized growth,"locus YGL248W, strain PDE1, stronger effect = lower value",0.649 (active)
same,normalized growth,"locus YGL253W, strain hxk2, stronger effect = lower value",0.633 (active)
same,normalized growth,"locus YGR135W, strain pre9, stronger effect = lower value",0.786 (active)
same,normalized growth,"locus YGR252W, strain gcn5, stronger effect = lower value",0.755 (active)
same,normalized growth,"locus YHR013C, strain ard1, stronger effect = lower value",0.558 (active)
same,normalized growth,"locus YHR027C, strain rpn1, stronger effect = lower value",0.999 (inactive)
same,normalized growth,"locus YHR030C, strain SLT2, stronger effect = lower value",0.547 (active) and 0.988 (inactive)
same,normalized growth,"locus YHR079C, strain IRE1 (second series), stronger effect = lower value",0.814 (active)
same,normalized growth,"locus YHR079C, strain IRE1, stronger effect = lower value",0.97 (inactive)
same,normalized growth,"locus YHR094C, strain hxt1, stronger effect = lower value",0.699 (active)
same,normalized growth,"locus YHR129C, strain ARP1, stronger effect = lower value",0.489 (active)
same,normalized growth,"locus YHR142W, strain chs7, stronger effect = lower value",0.195 (active)
same,normalized growth,"locus YHR200W, strain rpn10, stronger effect = lower value",0.939 (inactive)
same,normalized growth,"locus YIL066C, strain RNR3, stronger effect = lower value",0.675 (active)
same,normalized growth,"locus YIL073C, strain SPO22, stronger effect = lower value",0.903 (inactive)
same,normalized growth,"locus YIL125W, strain kgd1, stronger effect = lower value",0.989 (inactive)
same,normalized growth,"locus YIR030C, strain dcg1, stronger effect = lower value",0.879 (active)
same,normalized growth,"locus YJL092W, strain hpr5, stronger effect = lower value",0.822 (active)
same,normalized growth,"locus YJL095W, strain BCK1 (second series), stronger effect = lower value",0.488 (active)
same,normalized growth,"locus YJL095W, strain BCK1, stronger effect = lower value",0.332 (active) and 0.966 (inactive)
same,normalized growth,"locus YJL115W, strain asf1, stronger effect = lower value",0.819 (active)
same,normalized growth,"locus YJL129C, strain trk1, stronger effect = lower value",0.441 (active)
same,normalized growth,"locus YJL134W, strain LCB3, stronger effect = lower value",0.935 (inactive)
same,normalized growth,"locus YJL154C, strain vps35, stronger effect = lower value",0.982 (inactive)
same,normalized growth,"locus YJL164C, strain tpk1, stronger effect = lower value",0.438 (active)
same,normalized growth,"locus YJL166W, strain qcr8, stronger effect = lower value",0.208 (active)
same,normalized growth,"locus YJL168C, strain set2, stronger effect = lower value",0.978 (inactive)
same,normalized growth,"locus YJL187C, strain SWE1 (second series), stronger effect = lower value",0.822 (active)
same,normalized growth,"locus YJL187C, strain SWE1, stronger effect = lower value",0.589 (active)
